Screening results (PubChem)
Only a selection was taken, and hits are over-represented in it overall.
12-LOX inh = inhibitors of human 12S-lipoxygenase ALOX12 | purified 12hLO, xylenol orange hydroperoxide absorbance | actives 1.1% (n = 580,000) | Potency, µM (titrated, usually from 108 µM), without a hit: at the highest dose activity change, negative = inhibition, usual class: inhibitors | P18054; note: % is set by controls: 0 for no effect and ±100 for the full control effect
Target sequence (P18054 whole entry, looked up): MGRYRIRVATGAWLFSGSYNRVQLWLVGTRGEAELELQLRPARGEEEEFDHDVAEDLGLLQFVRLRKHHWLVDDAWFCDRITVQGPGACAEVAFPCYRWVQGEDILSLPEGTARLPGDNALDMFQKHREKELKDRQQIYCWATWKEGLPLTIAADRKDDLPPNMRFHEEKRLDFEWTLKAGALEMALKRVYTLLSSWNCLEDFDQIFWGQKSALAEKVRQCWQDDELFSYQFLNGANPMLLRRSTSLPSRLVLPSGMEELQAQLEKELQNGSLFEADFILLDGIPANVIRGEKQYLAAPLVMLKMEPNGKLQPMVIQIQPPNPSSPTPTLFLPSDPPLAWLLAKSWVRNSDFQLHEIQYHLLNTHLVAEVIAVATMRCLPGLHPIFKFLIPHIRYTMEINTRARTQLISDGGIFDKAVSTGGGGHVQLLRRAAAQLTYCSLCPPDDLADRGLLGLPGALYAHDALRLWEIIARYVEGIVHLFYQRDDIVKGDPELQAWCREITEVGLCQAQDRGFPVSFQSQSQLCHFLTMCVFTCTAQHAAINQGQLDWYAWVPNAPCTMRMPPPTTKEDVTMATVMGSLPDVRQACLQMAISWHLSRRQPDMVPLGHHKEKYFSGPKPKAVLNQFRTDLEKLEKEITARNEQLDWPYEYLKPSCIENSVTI
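Hydroperoxide product was detected by ferrous iron/xylenol orange as the 573 to 405 nm absorbance ratio. Arachidonic acid at 40 uM (final) was turned over for 30 min at room temperature by 150 nM human 12hLO, pH 7.0 Hepes buffer, after 15 min compound preincubation.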
VDR inh = vitamin D3 receptor (human) inhibition; P11473; VDR-SRC2-3 peptide fluorescence polarization, 2 h; Potency, µM, inactives show max response, negative = inhibition, most hits filed as inhibitors; actives 0.93% (n = 400,000); AID 504847; note: % is set by controls: 0 for no effect and ±100 for the full control effect
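Inhibition of the VDR/SRC2-3 peptide interaction is quantified by fluorescence polarization. Compounds (23 nl, pintool) incubate with the reagents for 2 hours at ambient room temperature.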
Sfp inh = blocks B. subtilis Sfp PPTase activity | Q9F4F7 | Biochemical Sfp PPTase activity, qHTS | Potency, µM, inactives show largest response in the series, negative = inhibition, hits mostly inhibitors | actives 3.5% (n = 310,000) | AID 1490;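 note: the enzyme is Sfp with the accession as filed and its product quenches rhodamine fluorescence; 0% = enzyme reaction without inhibitor and -100% = no enzyme wells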
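Sfp 15 nM + cpd, 15 min RT; start w/ rhodamine-CoA 5 uM, BHQ-2-YbbR 12.5 uM (final); 50 mM Hepes pH 7.6, 10 mM MgCl2, 0.01% NP-40, 0.01% BSA; read 525/598 nm at 0 and 30 min.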
G9a inh = inhibitors of human histone lysine methyltransferase G9a. actives 8.8% (n = 350,000). G9a H3K9 monomethylation, AlphaScreen, 2 h. Potency, µM (titrated, usually from 102 µM), for inactives: at the highest dose activity, negative = inhibition, hits mostly inhibitors; note: % is set by controls: 0 for no effect and ±100 for the full control effect; nearly all actives have a fitted effect of over 75% in size
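Chemiluminescent proximity detection of H3K9 monomethylation, read after 10 min bead incubation in the dark. Reaction: 20 nM G9a, 500 nM biotin-H3K9 peptide, 20 uM SAM cofactor, 2 h, room temperature, following 15 min enzyme-compound preincubation.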
GRP78 ERSR act = ER stress response induction in glioma; U87-MG GRP78 promoter luciferase reporter, 16 h; Potency, µM, for the others: at the highest dose activation, most hits filed as activators; actives 0.02% (n = 420,000); note: series mostly up to about 76 µM; % of control where 0% means no effect; nearly all actives have a fitted effect of over 35% in size
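ERSR induction read as luciferase luminescence (Bright-Glo, 10 min at room temperature) in stably transfected human U87-MG glioma cells exposed to compounds for 16 h, using GRP78 as sensor.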
* marks the source's active call; other numbers are inactive results; u = inconclusive; x = no result shown; ! = not active in a repeat; [ ] = dose if it differs, or a comment. Calls come from the whole dose curve; as a rule, active = well fitted curve in the direction sought with a large enough effect; inconclusive = small, poorly fitted or top-dose-only effect, or another doubt; inactive = no such curve, though single readings can be large; an effect the other way counts as inactive or inconclusive. Potency is the fitted concentration of half-maximal effect.

SMILES | 12-LOX inh | VDR inh | Sfp inh | G9a inh | GRP78 ERSR act
Cc1c(C(=O)c2ccc(N(C)C)cc2)c2ccccn2c1CCC#N | u | 1.9% | -2.5% | 44.7µM* | 2.3%
CC1CCCCC12NC(=O)N(CC(=O)Nc1ccc(N3CCCCC3)cc1)C2=O (centres undefined) | -19.4% | -9.6% | x | 15.8µM* | -0.8%
O=C(O)CCN1CCc2ccccc2C1c1cccs1 (centres undefined) | -9.2% | 2.9% | -7.7% | 50.1µM* | 0.5%
O=Nc1c(-c2cccc([N+](=O)[O-])c2)nc2ncccn12 | -45.4% | x | 15.8µM* | x | x
Cc1ccc(-c2cc(C(=O)N3CCCC(C(F)(F)F)C3)c3ccccc3n2)o1 (centres undefined) | 7.94µM*! | -12.0% | x | 71.5%[2.33 µM] | 0.4%
O=c1[nH]c(-[n+]2ccccc2)c(/C=N/NC([S-])=Nc2ccccc2)s1 | 11.1% | -11.0% | u | 22.4µM* | -4.7%
CC(C)c1ccc(/C=C(\C#N)C(=O)NCCc2ccccc2)cc1 | 2.0% | x | x | x | x
CCOc1ccccc1N1CC(c2nc3ccccc3n2CCCCOc2cc(C)ccc2C)CC1=O (centres undefined) | u | 12.7% | x | -36.8%[59 µM] | 1.8%
COC(=O)c1sc(N2C(=O)C(O)=C(C(=O)c3ccc(C)o3)C2c2ccco2)nc1C (centres undefined) | u | -12.1% | 11.5% | x | -0.2%
Cc1ccc(C)c(C(=O)c2cc3ccccc3o2)c1 | -1.9% | x | x | x | x
O=c1n(-c2ccncc2)nc2n1CCN(Cc1ccc(C(F)(F)F)cc1)C2 | 5.8% | x | x | x | x
CCC(=O)NC(=S)NNC(=O)c1ccc(OC)cc1 | 1.5% | -14.5% | 56.2µM* | 22.4µM* | 0.6%
Cc1nnsc1C(=O)Oc1ccc(Cl)cc1 | -15.2% | -3.4% | x | 12.6µM* | -3.0%
CCCOC(=O)c1ccc(NC(=O)c2nc3nc(C)cc(C)n3n2)cc1 | -10.9% | -6.9% | -11.3% | 15.3% | 0.0%
N#Cc1ccsc1NC(=O)c1cccc([N+](=O)[O-])c1 | -6.6% | -11.2% | 39.8µM* | -31.7% | 0.3%
CCC(C)(C)n1nnnc1C(c1ccc(OC)c(OC)c1)N1CCN(c2ccc(F)cc2)CC1 (centres undefined) | u | 2.3% | u | 22.4µM* | -2.1%
Cc1cc2c(cc3c(SCc4ccccc4Cl)nnc(C)n32)o1 | -25.3% | 9.2% | x | 7.94µM* | 2.8%
COc1ccccc1-c1cc(C(=O)O)c2ccc(C)c(C)c2n1 | -22.3% | x | x | x | x
O=C(CCS(=O)(=O)c1cccc2nsnc12)NC1CCCCCC1 | u | -5.4% | -19.6% | 39.8µM* | -5.5%
O=C1C=C(c2c(O)ccc3ccccc23)c2ccccc2C1=O | 44.7µM* | u | x | x | -13.8%
COCCC(=O)N[C@H]1CC[C@]2(C)CCC([C@H](C)C(=O)N3CCc4ccccc4C3)[C@H](O)[C@H]2[C@@H]1C (some centres undefined) | 24.3% | x | x | x | x
COc1ccc(/C=C/C(=O)c2cccc(O)c2)cc1 | -60.7% | x | x | x | x
CC(C)c1nc2ccc(Br)cn2c1NC1CCCC1 | 1.5% | -8.7% | 1.2% | 44.7µM* | -6.3%
CCN(CC)S(=O)(=O)c1cccc(NC(=O)COC(=O)c2nn(C)c(=O)c3ccccc23)c1 | 21.1% | x | x | x | x
CNC(CC(=O)c1ccc([N+](=O)[O-])cc1)C(Cl)(Cl)Cl (centres undefined) | x | 17.8µM* | 10µM* | 3.98µM* | -15.0%
SMILES | 12-LOX inh | VDR inh | Sfp inh | G9a inh | GRP78 ERSR act
CC(C)Cn1c(N)c(C(=O)COC(=O)c2cc(-c3ccco3)nc3ccccc23)c(=O)n(C)c1=O | u | u | 20µM*! | u | -2.3%
O=C(c1cc(=O)[nH]c2ccccc12)N1CCC(CCc2ccc(O)cc2)CC1 | 6.3% | x | x | x | x
O=C(O)c1ccccc1N(c1ccccc1)c1ccccc1 | u | 35.5µM* | x | x | -1.0%
Cc1ccc(C)c(OCC(=O)Nc2ccc(-c3nc4ccccc4o3)cc2)c1 | 5.5% | x | x | x | x
C=CCc1cc(Cl)ccc1OCCOCCNC(C)(C)C | u | 7.9% | -12.9% | 25.1µM* | -3.1%
CN1CCN(/N=C/c2nc(-c3cccc([N+](=O)[O-])c3)n3ccccc23)CC1 | -14.6% | 4.5% | 79.4µM* | u | 1.6%
Cc1noc(C)c1S(=O)(=O)NCCc1ccc(-n2cccn2)cc1 | -3.7% | x | x | x | x
COc1ccc([N+](=O)[O-])cc1NC(=S)Nc1ccccc1 | u | -0.9% | u | u | -1.8%
O=C(Cn1nc(-c2ccco2)ccc1=O)Nc1cc(Cl)ccc1Cl | 25.3% | -20.0% | 44.7µM* | x | -4.9%
Nc1cccc2c(O)cc(S(=O)(=O)O)cc12 | x | 12.6µM* | x | x | -1.7%
CCn1nc(C(=O)Nc2ccccc2F)c2ccccc2c1=O | -26.8% | x | x | x | x
CCn1c(-n2nc(C)cc2C)nc2c1c(=O)n(Cc1ccccc1Cl)c(=O)n2C | 18.1% | x | x | x | x
CC(=O)c1cn(-c2ccc([N+](=O)[O-])cc2)c(=O)n(C)c1=O | -6.6% | 1.5% | x | x | -2.0%
CN(C)c1ccc(/C=C/c2ccnc3c(O)cccc23)cc1 | x | x | x | x | -0.4%
COc1ccc(NC(=O)COc2cccc(-c3nnc4n3CCCC4)c2)cc1 | 3.7% | x | x | x | x
O=C(O)CN1C(=O)/C(=C/c2ccc(N3CCCCC3)o2)SC1=S | u | u | 28.2µM* | 25.1µM* | -5.6%
C=C(C)CNC(=S)N/N=C1\CC2CC=CC12 (centres undefined) | 71.5% | x | x | x | x
NS(=O)(=O)c1ccc(CCNC(=O)c2ccc[nH]c2=S)cc1 | -9.4% | -17.2% | 56.2µM* | 1.41µM* | 1.1%
CC(C)c1onc(C(=O)N(C)Cc2ccccc2)c1[N+](=O)[O-] | -3.5% | -16.6% | 9.1% | -6.3%[59 µM] | -2.0%
O=C(COC(=O)c1cc(S(=O)(=O)N2CCOCC2)c(Cl)cc1Cl)NC1CC1 | -0.9% | -1.1% | x | 0.631µM* | -0.5%
Cc1nc(NC(=O)C2c3ccccc3C(=O)N(C3CCCC3)C23CCCC3)sc1C (centres undefined) | -4.3% | x | x | x | x
CN(C)c1ccc(-c2nc(N(C)Cc3ccco3)c3ccccc3n2)cc1 | -11.6% | u | 25.1µM* | x | -1.7%
CCOc1ccccc1NC(=O)c1c(NCc2sccc2C)sc2c1CCC(C)C2 (centres undefined) | u | -0.9% | x | -29.4%[59 µM] | x
CCc1ccc[n+](-c2[nH]c(=O)sc2/C=N/NC([S-])=Nc2ccccc2)c1 | -19.5% | u | -20.9% | 22.4µM* | -1.8%
CCOC(=O)c1nn(-c2ccc(C)c(C)c2)c(=O)c2c(N)scc12 | u | 7.5% | 8.91µM* | 2µM* | -8.1%
CC(Cl)C(=O)NC(=O)NC(C)(C)C (centres undefined) | 12.5% | x | x | x | x
Cc1nc(C(C)C)sc1C(=O)NCc1ccccc1 | 4.8% | x | x | x | x
COc1cccc(NC(=O)CN2CCSc3ccccc32)c1 | u | -7.5% | 63.1µM* | 22.4µM* | -3.8%
CCOC(=O)N1CCc2c(sc(NCc3cccc(F)c3)c2C(=O)Nc2ccc(OC)cc2OC)C1 | u | -14.4% | x | u | -10.3%
